Several values for one entry are separate records, joined by “and”; a condition that tells them apart may be missing. Identical values can stand only once. Inconclusive results are not listed. Entries that show only a call come without a potency. Activity calls are given as the source filed them. Unless noted, calls come from the whole dose curve; as a rule, active = well fitted curve in the direction sought with a large enough effect; inconclusive = small, poorly fitted or top-dose-only effect, or another doubt; inactive = no such curve, though single readings can be large; an effect the other way counts as inactive or inconclusive.
Tests used:
[1] = Cell Viability - N2a (AID 540); conditions: N2a mouse neuroblastoma cell viability; activity change, negative = cytotoxicity: at 92.2 µM (top of the series);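 note: cells exposed to compound for 40 h at 37 °C; nearly all actives have a fitted effect of over 45% in size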
How it was run: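 First, 1500 N2a cells per well incubate 5 hr at 37 °C; next, compounds are added and incubated 40 hr at 37 °C; finally CellTiter-Glo is added and luminescence read after 20 min, with AC50 derived by Hill modeling.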

[2] = Cell Viability - HUV-EC-C (AID 542);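 note: cells exposed to compound for 40 hours; nearly all actives have a fitted effect of over 35% in size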
How it was run: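 Decrease in cellular ATP, quantified by luciferase luminescence, reflects toxicity in normal human vascular endothelial HUV-EC-C cells given compound for 40 hr in complete culture medium. Values are AC50s from concentration-response curves.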

[3] = MultiTox-Fluor Cytotoxicity Assay - LYMP1-001 - Live Cells (AID 947)
[4] = Cell Viability - LYMP1-002 - Assay at 40 hr (AID 994); note: nearly all actives have a fitted effect of over 60% in size
How it was run: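 Viability in the human lymphoblastoid line was measured as intracellular ATP via CellTiter-Glo after 40 hr compound exposure. Tetraoctylammonium bromide served as positive control.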

[5] = target: Estrogen receptor (Homo sapiens) (UniProt P03372); assay: qHTS assay for small molecule agonists of estrogen receptor alpha signaling (AID 588514; calls by dose curve; note: nearly all actives have a fitted effect of over 70% in size; note: potency is the fitted concentration of half-maximal effect)
Chain of Estrogen receptor (Homo sapiens) (P03372 whole entry, looked up): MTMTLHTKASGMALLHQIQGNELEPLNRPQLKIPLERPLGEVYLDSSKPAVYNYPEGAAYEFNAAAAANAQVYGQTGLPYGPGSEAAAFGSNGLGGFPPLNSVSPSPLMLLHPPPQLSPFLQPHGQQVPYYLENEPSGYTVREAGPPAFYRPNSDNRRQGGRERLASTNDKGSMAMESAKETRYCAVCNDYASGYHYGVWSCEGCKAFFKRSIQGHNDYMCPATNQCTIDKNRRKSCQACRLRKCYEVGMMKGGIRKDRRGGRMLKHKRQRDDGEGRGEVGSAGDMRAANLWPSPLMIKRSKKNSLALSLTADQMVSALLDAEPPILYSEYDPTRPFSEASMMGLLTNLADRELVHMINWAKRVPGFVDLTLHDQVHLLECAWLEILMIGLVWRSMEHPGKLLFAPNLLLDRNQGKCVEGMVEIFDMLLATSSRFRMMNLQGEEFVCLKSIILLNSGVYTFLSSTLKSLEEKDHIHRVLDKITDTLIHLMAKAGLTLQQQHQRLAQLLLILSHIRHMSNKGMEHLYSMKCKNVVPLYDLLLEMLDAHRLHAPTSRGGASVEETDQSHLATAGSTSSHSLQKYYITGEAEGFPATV
How it was run: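 Reporter-gene assay. […] controls beta-lactamase in HEK 293 GripTite cells; after 18 hrs with compound, CCF4 substrate is added for 2 hrs and fluorescence is read.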

[6] = target: Glucocorticoid receptor (Homo sapiens) (UniProt P04150); assay: qHTS assay for small molecule agonists of glucocorticoid receptor signaling (AID 588532; active = well fitted curve in the direction sought with a large enough effect in the signal ratio, with a control signal flat; the % refers to the signal ratio); conditions: HeLa MMTV-bla, beta-lactamase ratio, agonist, 18 h; stronger effect = higher value; percent of dexamethasone control, DMSO zero
Chain of Glucocorticoid receptor (Homo sapiens) (P04150 whole entry, looked up): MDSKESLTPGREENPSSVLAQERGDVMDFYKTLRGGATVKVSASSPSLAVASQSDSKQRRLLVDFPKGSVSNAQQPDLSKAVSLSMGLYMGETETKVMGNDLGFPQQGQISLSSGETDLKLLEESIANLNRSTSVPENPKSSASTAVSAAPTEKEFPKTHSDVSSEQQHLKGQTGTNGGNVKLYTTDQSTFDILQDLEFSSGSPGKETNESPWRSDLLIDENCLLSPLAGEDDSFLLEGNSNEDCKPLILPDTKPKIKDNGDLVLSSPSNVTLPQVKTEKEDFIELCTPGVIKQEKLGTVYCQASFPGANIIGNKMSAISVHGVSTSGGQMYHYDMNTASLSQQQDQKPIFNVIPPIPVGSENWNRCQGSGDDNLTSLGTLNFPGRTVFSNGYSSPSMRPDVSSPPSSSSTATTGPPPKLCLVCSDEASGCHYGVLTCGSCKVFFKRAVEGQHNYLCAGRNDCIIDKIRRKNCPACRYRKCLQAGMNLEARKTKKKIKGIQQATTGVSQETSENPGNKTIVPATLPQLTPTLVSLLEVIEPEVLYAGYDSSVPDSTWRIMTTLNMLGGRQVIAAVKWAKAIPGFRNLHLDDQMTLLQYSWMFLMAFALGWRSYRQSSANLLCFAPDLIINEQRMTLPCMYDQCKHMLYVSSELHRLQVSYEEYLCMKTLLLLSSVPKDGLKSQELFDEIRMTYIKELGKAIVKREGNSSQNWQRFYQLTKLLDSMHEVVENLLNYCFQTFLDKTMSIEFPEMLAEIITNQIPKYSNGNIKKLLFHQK
How it was run: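 HeLa GRE-bla reporter cells; 18 h compound exposure at 37 C; 2 h CCF4 loading at room temperature; fluorescence at 460 and 530 nm; EC50 by Hill equation.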

[7] = target: Glucocorticoid receptor (Homo sapiens) (UniProt P04150); assay: qHTS assay for small molecule antagonists of glucocorticoid receptor signaling (AID 588533; active = well fitted inhibition curve with a large enough effect in the signal ratio, with a control signal flat, not every such curve was filed as active; the % refers to the signal ratio)
How it was run: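 Antagonist-mode qHTS: compound titrations added to GRE-bla HeLa cells, then dexamethasone 2 nM final; 18 h, 37 C. CCF4 FRET fluorescence normalized to dexamethasone and DMSO; IC50 from Hill fit.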

[8] = target: Peroxisome proliferator-activated receptor delta (Homo sapiens) (UniProt Q03181); assay: qHTS assay for small molecule agonists of peroxisome proliferator-activated receptor delta signaling (AID 588534; calls by dose curve)
Chain of Peroxisome proliferator-activated receptor delta (Homo sapiens) (Q03181 whole entry, looked up): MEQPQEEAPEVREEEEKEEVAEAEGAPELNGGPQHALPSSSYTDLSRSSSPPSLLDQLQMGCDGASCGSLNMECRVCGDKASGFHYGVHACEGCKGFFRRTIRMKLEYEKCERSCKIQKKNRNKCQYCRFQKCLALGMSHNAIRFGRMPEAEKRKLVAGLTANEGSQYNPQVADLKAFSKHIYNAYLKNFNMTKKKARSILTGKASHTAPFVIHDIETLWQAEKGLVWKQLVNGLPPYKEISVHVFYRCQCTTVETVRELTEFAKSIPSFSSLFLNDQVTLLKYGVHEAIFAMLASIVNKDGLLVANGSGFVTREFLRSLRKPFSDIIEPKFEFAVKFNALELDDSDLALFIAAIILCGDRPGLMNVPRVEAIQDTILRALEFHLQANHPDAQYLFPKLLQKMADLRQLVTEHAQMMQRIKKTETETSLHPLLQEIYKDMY
How it was run: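 Reporter cells were plated and held 5 hrs at 37 C before compounds were added. After 18 hrs at 37 C, CCF4 dye was loaded for 2 hrs at RT and fluorescence measured.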

[9] = qHTS assay for small molecule antagonists of peroxisome proliferator-activated receptor delta signaling (AID 588535; active = well fitted inhibition curve with a large enough effect in the signal ratio, with a control signal flat, not every such curve was filed as active; the % refers to the signal ratio;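 for max response: cells co-treated with a PPAR-delta agonist as stimulator during compound exposure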); conditions: HEK293T PPARd-UAS-bla, beta-lactamase FRET ratio, 18 h; 460 nm channel
How it was run: (§1)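 Cells were seeded at 4000 per well in assay medium containing 2% charcoal/dextran FBS and held 5 hrs at 37 C. Compounds were then added for 18 hrs. CCF4 substrate was applied for 2 hrs at room temperature before fluorescence reading.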

[10] = target: Peroxisome proliferator-activated receptor delta (Homo sapiens) (UniProt Q03181); assay: as above
How it was run: as §1

[11] = target: Peroxisome proliferator-activated receptor gamma (Homo sapiens) (UniProt P37231); assay: qHTS assay for small molecule antagonists of peroxisome proliferator-activated receptor gamma signaling (AID 588537; active = well fitted inhibition curve with a large enough effect in the signal ratio, with a control signal flat, not every such curve was filed as active; the % refers to the signal ratio;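 note: reporter cells co-stimulated with 50 nM rosiglitazone agonist during compound treatment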)
Chain of Peroxisome proliferator-activated receptor gamma (Homo sapiens) (P37231 whole entry, looked up): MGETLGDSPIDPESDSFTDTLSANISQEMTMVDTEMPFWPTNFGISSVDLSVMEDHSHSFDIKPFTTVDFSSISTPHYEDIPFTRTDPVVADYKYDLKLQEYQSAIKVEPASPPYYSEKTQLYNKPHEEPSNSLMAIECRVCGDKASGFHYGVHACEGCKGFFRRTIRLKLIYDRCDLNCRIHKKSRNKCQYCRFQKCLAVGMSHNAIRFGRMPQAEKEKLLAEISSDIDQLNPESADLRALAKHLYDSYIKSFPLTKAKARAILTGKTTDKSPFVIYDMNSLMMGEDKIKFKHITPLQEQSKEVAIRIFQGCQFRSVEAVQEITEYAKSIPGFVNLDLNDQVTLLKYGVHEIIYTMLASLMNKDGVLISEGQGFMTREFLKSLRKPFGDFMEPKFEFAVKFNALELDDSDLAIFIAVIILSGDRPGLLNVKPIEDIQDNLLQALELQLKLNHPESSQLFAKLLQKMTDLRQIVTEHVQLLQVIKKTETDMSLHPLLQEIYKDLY
How it was run: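 Step one: plate 3000 HEK293 UAS-bla cells per well in medium with 1% stripped serum and hold 6-6.5 h at 37 C. Step two: add compound and 50 nM agonist for 16 h. Step three: CCF4 loading, fluorescence read.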

[12] = target: Vitamin D3 receptor (Homo sapiens) (UniProt P11473); assay: qHTS assay for small molecule antagonists of vitamin D receptor signaling (AID 588541; calls by dose curve;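 note: receptor activated by calcitriol during compound treatment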)
Chain of Vitamin D3 receptor (Homo sapiens) (P11473 whole entry, looked up): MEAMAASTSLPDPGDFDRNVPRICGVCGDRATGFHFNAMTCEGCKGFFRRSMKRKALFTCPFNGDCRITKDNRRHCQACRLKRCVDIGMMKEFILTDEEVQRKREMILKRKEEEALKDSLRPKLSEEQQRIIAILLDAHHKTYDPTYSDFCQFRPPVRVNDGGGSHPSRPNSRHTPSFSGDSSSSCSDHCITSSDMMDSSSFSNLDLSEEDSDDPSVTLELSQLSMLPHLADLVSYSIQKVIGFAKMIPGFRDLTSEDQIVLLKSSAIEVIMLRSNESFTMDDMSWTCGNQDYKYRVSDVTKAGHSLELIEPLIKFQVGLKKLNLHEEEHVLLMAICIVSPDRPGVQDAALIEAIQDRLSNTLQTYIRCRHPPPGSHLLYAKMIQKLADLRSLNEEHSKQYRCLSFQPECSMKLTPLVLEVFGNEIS
How it was run: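 VDR-UAS-bla HEK293T cells in 2% charcoal-stripped FBS were stimulated with 1-alpha,25-dihydroxyvitamin D3 (3 nM final) plus compound for 16 h at 37 C. The beta-lactamase CCF4 readout was normalized to 50 nM agonist and DMSO, and Hill fits gave IC50.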

[13] = target: Vitamin D3 receptor (Homo sapiens) (UniProt P11473); assay: qHTS assay for small molecule agonists of vitamin D receptor signaling (AID 588543; calls by dose curve)
How it was run: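 Measured: β-lactamase reporter activity (CCF4, 405 nm excitation, 460/530 nm emission) in HEK293T VDR-UAS-bla cells after 16 h compound exposure at 37 °C. Normalization against 50 nM 1α,25-dihydroxyvitamin D3 and DMSO; Hill-fit EC50.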

[14] = qHTS assay for small molecule agonists of the antioxidant response element (ARE) signaling pathway (AID 651741; active = well fitted activation curve with a large enough effect in the signal ratio; the % refers to the signal ratio; note: potency is the fitted concentration of half-maximal effect)
How it was run: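 HepG2 ARE-bla cells plated at 2,000 cells/well and incubated 5 h at 37 C/5% CO2 received 23 nL compound in DMSO. After 16 h at 37 C, LiveBLAzer B/G FRET substrate was applied for 2 h at room temperature and fluorescence read.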

[15] = qHTS assay for small molecule activators of the nuclear factor-kappa B (NF-kB) signaling pathway (AID 651749; active = well fitted activation curve with a large enough effect in the signal ratio; the % refers to the signal ratio); conditions: NF-kB-bla ME-180 cells, beta-lactamase FRET ratio, 16 h; stronger effect = higher value
How it was run: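 Incubation lasted 16 hr at 37C in 5% CO2 after 23 nL compound addition to ME-180 NF-kB-bla cells. Activation appears as beta-lactamase-mediated FRET loss.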

[16] = Cell Viability - H-4-II-E (AID 543);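 note: cells exposed to compound for 40 hours; nearly all actives have a fitted effect of over 35% in size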; note: potency is the fitted concentration of half-maximal effect
How it was run: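 Here, cytotoxicity is measured in the rat hepatoma line H-4-II-E as loss of intracellular ATP after 40 hr compound treatment, detected by luciferase luminescence.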

[17] = MultiTox-Fluor Cytotoxicity Assay - LYMP1-002 - Dead Cells (AID 960); note: nearly all actives have a fitted effect of over 60% in size
How it was run: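 Acute cytotoxicity in a human lymphoblastoid line is scored as rising dead-cell protease signal after 16 hr exposure at 37 C, measured fluorometrically (485/520).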

[18] = Cell Viability - LYMP2-005 (AID 967)
How it was run: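 Luciferase-based ATP quantitation served as the viability measure in human lymphoblastoid LYMP2-005 cells exposed to test compounds for 24 h at 37 C in complete culture medium. Potency (AC50) was obtained by fitting concentration-response curves with the Hill equation.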

[19] = target: Peroxisome proliferator-activated receptor gamma (Homo sapiens) (UniProt P37231); assay: qHTS assay for small molecule agonists of peroxisome proliferator-activated receptor gamma signaling (AID 588536; active = well fitted curve in the direction sought with a large enough effect in the signal ratio, with a control signal flat, not every such curve was filed as active; the % refers to the signal ratio)
How it was run: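 Ratiometric blue/green fluorescence (405 nm excitation; 460 and 530 nm emission) from CCF4-loaded HEK293 reporter cells serves as signal. Exposure to test compounds lasts 16 h at 37 C in medium containing 1% charcoal/dextran-treated serum.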

[20] = target: Bile acid receptor (Homo sapiens) (UniProt Q96RI1); assay: qHTS assay for small molecule agonists of farnesoid X receptor signaling (AID 588527; calls by dose curve); conditions: HEK293T FXR-UAS-bla, beta-lactamase ratio, 16 h; stronger effect = higher value
Chain of Bile acid receptor (Homo sapiens) (Q96RI1 whole entry, looked up): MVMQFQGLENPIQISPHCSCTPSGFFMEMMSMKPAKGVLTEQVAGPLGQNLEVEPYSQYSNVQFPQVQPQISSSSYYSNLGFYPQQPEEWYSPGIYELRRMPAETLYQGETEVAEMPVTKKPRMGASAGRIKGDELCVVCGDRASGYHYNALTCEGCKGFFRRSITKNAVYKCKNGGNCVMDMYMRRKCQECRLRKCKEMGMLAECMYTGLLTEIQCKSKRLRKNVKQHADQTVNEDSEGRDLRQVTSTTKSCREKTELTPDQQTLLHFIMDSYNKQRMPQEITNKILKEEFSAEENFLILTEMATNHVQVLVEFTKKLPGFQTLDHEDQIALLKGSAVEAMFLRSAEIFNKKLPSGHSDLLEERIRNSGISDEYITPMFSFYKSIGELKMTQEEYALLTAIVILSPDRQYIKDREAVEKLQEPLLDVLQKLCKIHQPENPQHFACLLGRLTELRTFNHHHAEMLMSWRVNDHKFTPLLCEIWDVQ
How it was run: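 Agonist-mode beta-lactamase reporter in GeneBLAzer FXR-UAS-bla HEK293T cells, titration up to 92 uM, 16 h exposure at 37 C, CCF4 fluorescence. Response scaled to DMSO (0%) and 100 uM chenodeoxycholic acid (100%), then Hill-fitted for EC50 and efficacy.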

SMILES	Potency [1]	Potency [2]	outcome [3]	Potency [4]	Potency [5]	activation [6]	outcome [7]	outcome [8]	max response [9]	outcome [10]	Potency [11]	outcome [12]	outcome [13]	Potency [14]	activation [15]	Potency [16]	Potency [17]	Potency [18]	outcome [19]	activation [20]
c1ccc(P(c2ccccc2)c2ccccc2)cc1	inactive	inactive	inactive	inactive	inactive	1.22% (inactive)	inactive	inactive	58.2%	inactive	inactive	inactive	inactive	37.6 µM (active)	-0.914% (inactive)					
Oc1cccc(Cl)c1Cl	inactive		inactive	inactive	inactive	-0.403% (inactive)	inactive				inactive					inactive	inactive	inactive	inactive	
O=c1ccc(=O)[nH][nH]1		inactive	inactive	inactive							inactive	inactive	inactive		-0.7% (inactive) and 1.42% (inactive)	inactive	inactive	inactive	inactive	-0.172% (inactive) and -2.47% (inactive)
CC(=O)CCC(C)=O		inactive	inactive	inactive	inactive	-5.45% (inactive)	inactive	inactive	-12.7%	inactive		inactive	inactive	inactive	0.108% (inactive)	inactive	inactive	inactive	inactive	
Cl/C=C/CCl	inactive	inactive		inactive		1.37% (inactive)	inactive	inactive	5.14%	inactive	inactive		inactive	inactive	0.574% (inactive)	inactive	inactive	inactive		
BrC(Br)Br		inactive	inactive	inactive		-1.59% (inactive)	inactive	inactive				inactive			0.744% (inactive)	inactive	inactive	inactive		-2.73% (inactive)
BrCC(Br)C1CCC(Br)C(Br)C1 (stereo not drawn)	inactive	inactive	inactive	inactive		3.61% (inactive)									-1.21% (inactive)		inactive	inactive	inactive	
C=CC=O	inactive	inactive	inactive	inactive		-2.21% (inactive)	inactive	inactive	40.7%	inactive			inactive	47.3 µM (active)	-0.542% (inactive)	inactive	inactive			
COC(=O)Nc1nc2ccccc2[nH]1	inactive		inactive			-11.7% (inactive)		inactive	-45%	inactive	inactive		inactive	61.1 µM (active)		3.98 µM (active)		inactive	inactive	
Clc1cccc2ccccc12		inactive		inactive					-15.1%	inactive			inactive	inactive		inactive	inactive	inactive		
CC(C)(OOC(C)(C)c1ccccc1)c1ccccc1	inactive	inactive		inactive		-3.95% (inactive) and 1.36% (inactive)	inactive	inactive	42.8% and 13.3%	inactive		inactive	inactive	inactive		inactive		inactive	inactive	3.57% (inactive) and 3.43% (inactive)
Cc1cc(-c2cc(C)c(N)c(C)c2)cc(C)c1N	inactive			inactive	inactive	-0.885% (inactive)		inactive	7.84%	inactive		inactive	inactive		0.737% (inactive)	inactive		inactive	inactive	
ClCC(Cl)CCl	inactive		inactive	inactive		-1.49% (inactive) and -1.66% (inactive)	inactive	inactive	17.7%	inactive		inactive	inactive	inactive		inactive	inactive	inactive		
N#CCCCCC#N	inactive	inactive	inactive			-2.66% (inactive)	inactive	inactive				inactive	inactive	inactive		inactive	inactive	inactive	inactive	-2.39% (inactive)
ClCC(Cl)Cl	inactive	inactive	inactive	inactive				inactive	-51.8%	inactive			inactive	inactive				inactive		
CC(Cl)(Cl)Cl		inactive	inactive	inactive				inactive	-34.9% and 9.34%	inactive	inactive	inactive		inactive	-0.312% (inactive) and 0.328% (inactive)	inactive		inactive	inactive	
ClCCOCOCCCl	inactive	inactive	inactive			-0.285% (inactive)	inactive				inactive	inactive	inactive		-0.753% (inactive)		inactive	inactive	inactive	0.794% (inactive)
CSSC	inactive	inactive		inactive				inactive				inactive	inactive	inactive		inactive	inactive	inactive		
CC(C)[C@]12CC(=O)[C@H](C)[C@H]1C2	inactive	inactive		inactive				inactive	17.2% and -10.4%	inactive	inactive	inactive	inactive	inactive	-0.354% (inactive) and -5.97% (inactive)		inactive	inactive	inactive	-2.27% (inactive) and 5.04% (inactive)
Cc1cc(-c2ccc(N)c(C)c2)ccc1N	inactive		inactive	inactive	22.4 µM (active)						inactive		inactive	12.2 µM (active) and 6.86 µM (active)			inactive	inactive	inactive	

— PubChem BioAssay (NCATS)
